D3 ag: agonists of human D3 dopamine receptor; D3R DiscoveRx beta-arrestin cells, luminescence, 90 min; max activation, %; actives 0.58% (n = 410,000); AID 652048; in the data active = max activation above about 30%; note: 0% is about no effect
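Agonist mode: compounds and dopamine controls were applied to plated cells for 90 min at 37 degrees C after an overnight attachment at 1500 cells/well. Luminescent read-out followed 30 - 60 minutes at room temperature with DiscoveRx detection reagent.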
D1 ag: human D1 receptor agonism. P21728. HEK293 T-REx D1 cells, calcium flux, agonist mode. actives 1% (n = 360,000). activation, % at 2 µM; in the data active = activation above about 30%; note: 0% is about no effect
Target sequence (P21728 whole entry, looked up): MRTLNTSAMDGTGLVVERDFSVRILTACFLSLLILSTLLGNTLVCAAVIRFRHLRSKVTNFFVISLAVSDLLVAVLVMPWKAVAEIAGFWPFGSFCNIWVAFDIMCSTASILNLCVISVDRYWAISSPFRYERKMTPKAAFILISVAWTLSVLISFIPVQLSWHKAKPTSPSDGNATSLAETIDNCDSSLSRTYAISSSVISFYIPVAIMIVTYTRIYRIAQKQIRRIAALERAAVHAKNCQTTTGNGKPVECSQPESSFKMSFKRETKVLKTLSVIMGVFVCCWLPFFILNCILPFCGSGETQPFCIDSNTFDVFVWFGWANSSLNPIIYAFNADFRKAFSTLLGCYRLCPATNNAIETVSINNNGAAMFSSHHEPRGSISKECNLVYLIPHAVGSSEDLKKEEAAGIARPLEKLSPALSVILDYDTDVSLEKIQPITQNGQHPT
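Inducible HEK293 T-REx D1 cells, force-coupled to calcium signalling, were plated at 4000 cells/well with tetracycline and held overnight at 30 C. After no-wash calcium dye loading, compound-evoked calcium rise over 180 s flagged agonists.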
D3 antag: D3 dopamine receptor (human) antagonism; P35462; D3R cells, DiscoveRx beta-arrestin luminescence, antagonist mode; hits give low values; max response, negative = inhibition, %; actives 2.5% (n = 360,000); in the data active = max response below about -50%; inconclusive = no clear call, values can overlap the other calls; note: % is set by controls: 0 for no effect and ±100 for the full control effect
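Cells expressing the human receptor were seeded at 1500 cells/well, incubated overnight at 37 degrees C in 5% CO2, then exposed to library compounds with dopamine controls for 90 minutes at 37 degrees C before luminescent detection.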
D1 antag: human D1 dopamine receptor antagonism | P21728 | HEK293 TREx D1 cells, calcium flux, dopamine EC80; hits give low values | actives 3.2% (n = 360,000) | activity change, negative = inhibition, % at 10 µM; in the data active = activity change below about -30%; note: % is set by controls: 0 for no effect and ±100 for the full control effect
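Tetracycline-induced HEK293 Trex D1 cells, force-coupled to calcium, dye-loaded; compounds added and read 180 s, then EC80 dopamine added and calcium flux tracked kinetically another 180 s.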
D1 PAM: human D1 dopamine receptor positive modulation. P21728. HEK293 TREx D1 cells, calcium flux, dopamine EC20 potentiation. potentiation, % at 10 µM. actives 0.036% (n = 360,000). AID 504651; in the data active = potentiation above about 30%; note: 0% is about no effect
Active calls of the source: *; ? = inconclusive; . = no result shown. An excerpt weighted towards active compounds, which were near 6% of everything screened.

SMILES	D3 ag	D1 ag	D3 antag	D1 antag	D1 PAM
COc1cccc(CNC(=O)CCc2cn(Cc3ccccc3Cl)c3ccccc23)c1	4	33*	.	-9	1
CCOC(=O)N1CCN(S(=O)(=O)N2CCCC(C(=O)NCCc3ccc(Cl)cc3)C2)CC1 (stereo unspecified)	-11	5	2	-41*	-3
CN(c1ccc(F)cc1)S(=O)(=O)c1ccc(Cl)c(C(=O)Nc2ccncc2)c1	10	8	15	-48*	-3
Cn1c(=O)n(C)c2cc(N3CCCCC3)c(NC(=O)c3ccc(Cl)cc3)cc21	-8	1	.	-11	-1
COc1ccc(C(=O)NC2CC2)cc1OC1CCN(Cc2ccccc2F)CC1	-3	2	7	-53*	-4
C#CCOCCOCCOCCNc1nc(N2CCN(C(=O)[C@H]([C@@H](C)CC)n3cc([C@@H](N)CC(C)C)nn3)CC2)nc(N2CCN(C(=O)[C@H](Cc3ccc(O)cc3)n3cc([C@@H](N)C(C)CC)nn3)CC2)n1 (stereo partly specified)	-74	-4	-50*	-1	0
CCS(=O)(=O)N1CCc2cc(C(=O)NCCc3ccccc3)ccc21	-19	5	.	-3	-3
CCOC(=O)c1c(C)sc(-c2c(-c3cc(C)ccc3C)[nH]c3c2c(=O)n(C)c(=O)n3C)c1O	3	277*	.	14	8
CCOC(=O)C1CCN(S(=O)(=O)c2c[nH]c(=O)[nH]c2=O)CC1	0	4	10	-12	-3
CCOC(=O)C1CCCN(C2=NC(=O)/C(=C/c3ccc(N(C)C)cc3)S2)C1 (stereo unspecified)	0	60*	-16	3	-7
O=C(CSc1ncccn1)N/N=C/c1cccc(OC2CSC2)c1	-8	11	-12	-36*	-10
C[C@@H]1CN([C@H](C)CO)C(=O)CCCn2nncc2CO[C@@H]1CN(C)S(C)(=O)=O	6	.	15	.	.
COc1ccc(NC(=O)CN(C)CC(=O)NCc2ccc(C)cc2)cc1	-1	0	20	7	-9
O=c1c2cc(-c3ccccc3)sc2ncn1/N=C/c1ccco1	0	1	0	-33*	-5
N#C/C(=N/Nc1ccc([N+](=O)[O-])cc1)C(=N)N1CCCCC1	-12	0	-54*	-4	-2
Cc1ccccc1Cn1c(=O)n(CCc2ccccc2)c(=O)c2sc3ccccc3c21	21	7	.	-2	0
COc1ccc(C2CC(c3cccs3)=NN2c2ccc(C=O)cc2)cc1 (stereo unspecified)	6	244*	3	-62*	17
CCn1c(SCC(=O)NCC2CCCO2)nc2c([nH]c3ccccc32)c1=O (stereo unspecified)	8	2	1	-5	-1
CCn1c(O)c(/C=N/N=C/c2ccccc2)c2ccc(C3=NNC(=O)CC3)cc21	7	21	21	-10	0
Cc1ccc(-c2c(C)c(-c3ccc(F)cc3)nc(N)c2C#N)o1	1	8	-14	-31*	-8
O=C(O)C1=CC[C@@H](c2ccc(Cl)cc2)N(S(=O)(=O)c2ccc(Cl)cc2)[C@H]1c1cccc(Cl)c1	-22	0	-28	0	-3
COc1ccc(-c2noc(-c3cc(C(C)C)[nH]n3)n2)cc1	6	0	.	9	3
Cc1c(NC(=O)c2ccc(C(C)(C)C)cc2)cccc1[N+](=O)[O-]	-8	3	-23	-42*	-15
COc1ccccc1CCC(=O)OCC(=O)Nc1ccc(C)c(S(=O)(=O)N2CCCCC2)c1	4	4	9	-33*	-7
COc1ccc(NC(=O)c2oc3ccccc3c2NC(=O)c2cc(OC)c(OC)c(OC)c2)cc1	-13	2	.	0	-1
SMILES	D3 ag	D1 ag	D3 antag	D1 antag	D1 PAM
NNC(=O)CN1C(=O)Nc2ccc(Br)cc2C1c1ccccc1 (stereo unspecified)	-3	0	-11	10	-5
CCCCN(CC(=O)NC1CCCC1)C(=O)C(=O)Nc1ccc2c(c1)OCCO2	8	7	-15	-36*	-10
Cc1ccc(C(=O)CSc2n[nH]c(-c3ccco3)n2)cc1C	-4	3	-19	-18	-6
Cc1ccccc1CN1CCN(Cc2cc(=O)c3ccccc3[nH]2)CC1CCO (stereo unspecified)	-21	8	?	-19	0
COc1cccc(N=Nc2ccc(O)c3ncccc23)c1	-29	17	-110*	-21	-4
C=CCN1CCCC1CNC(=O)c1cc2[nH]nnc2cc1OC (stereo unspecified)	-86	-1	-81*	-13	-6
Brc1ccc(-c2nnc(SCCC3OCCCO3)o2)cc1	2	3	30	-12	1
COc1ccc(/C=N/NC(=O)CN(Cc2ccccc2)S(=O)(=O)c2ccc3c(c2)OCCO3)cc1	7	2	4	-15	-3
COc1ccc(-c2sc(NC(C)=O)nc2-c2ccccc2)cc1	-2	0	5	-17	-11
C=C(C)Cn1c(SCC(=O)Nc2cccc(C)c2)nc2sc3c(c2c1=O)CCCC3	34*	3	.	19	-3
COc1ccc(-c2noc(CCCC(=O)NC3CCCCC3)n2)cc1OC	-26	3	-11	-2	7
CCOc1ccc(S(=O)(=O)N(C)c2ccc(OCC(=O)NCC3CCCCC3)cc2)cc1	-11	.	-79*	.	.
COc1ccc(C(CNC(=O)CNC(=O)c2ccccc2)N2CCCC2)cc1 (stereo unspecified)	-13	3	?	6	-2
Cc1nc(N2CCN(C(=O)c3ccco3)CC2)nc2c1C(=O)CC(C)C2 (stereo unspecified)	10	1	18	27	-2
CCc1ccccc1NC(=O)c1ccc(OCc2c(C)noc2C)cc1	1	.	-7	.	.
COc1ccc(C(NC(=O)C2CCN(CCOc3ccc(Cl)cc3)CC2)c2cccs2)cc1 (stereo unspecified)	-18	.	-81*	.	.
Cc1cc(C)c(S(=O)(=O)c2cccc(Cl)c2)c(Cl)n1	-1	3	-12	-2	-2
CCC1CCCCN1S(=O)(=O)c1ccc(NC(=O)c2ccncc2)cc1 (stereo unspecified)	26	18	5	-34*	-5
Cc1ccc(S(=O)(=O)N2CCC(C(=O)Nc3ccc4c(c3)COC4=O)CC2)cc1	-1	4	-65*	-25	2
Cc1ccc(CN2CCN(CCC(C)C)C(CCO)C2)s1 (stereo unspecified)	-28	0	?	-9	1
Cc1ncc(C23CC4CC(CC(C4)C2)C3)[nH]1	-5	7	-55*	9	5
O=C1CC2(CCCC2)CC(=O)N1CCCCN1CCN(c2ncccn2)CC1	-89	2	-100*	-17	-4
O=[N+]([O-])c1cccc(/C=N/n2cnnc2)c1	10	1	1	8	0
O=C(CSc1nccn1-c1ccc(F)cc1)Nc1nc2ccccc2s1	-9	2	.	13	-2
COc1ccsc1C(=O)N1CCN(Cc2ccc3c(c2)OCO3)CC1	-2	0	-63*	-3	-2
O=S(=O)(NCCc1c[nH]c2ccccc12)c1ccccc1	17	20	5	-36*	-6

Compound activity as filed in PubChem BioAssay.
